# Data published in PMC5540273 (PLoS ONE, 2017).
# “And” between values parts separate entries of the source, which are not always exact repeats. Equal entries are not always repeated. Where two headings read alike, the source gives them in different places.
# Legend:
# EIF2AK1 = details: concentration: 1 μM, replicates: in singlicate; n = 1
# EPHA1 = details: concentration: 1 μM, replicates: in singlicate, n = 1
# EPHA2 = details: concentration: 1 μM, replicates: in singlicate; n = 1
# EPHA3 = details: concentration: 1 μM, replicates: in singlicate, n = 1
# EPHA4 = details: concentration: 1 μM, replicates: in singlicate, n = 1
# EPHA5 = details: concentration: 1 μM, replicates: in singlicate; n = 1
# EPHA6 = details: concentration: 1 μM, replicates: in singlicate, n = 1
# EPHA7 = details: concentration: 1 μM, replicates: in singlicate; n = 1
# EPHA8 = details: concentration: 1 μM, replicates: in singlicate, n = 1
# EPHB1 = details: concentration: 1 μM, replicates: in singlicate, n = 1
# EPHB2 = details: concentration: 1 μM, replicates: in singlicate; n = 1
# EPHB3 = details: concentration: 1 μM, replicates: in singlicate, n = 1
# EPHB4 = details: concentration: 1 μM, replicates: in singlicate, n = 1
# EPHB6 = details: concentration: 1 μM, replicates: in singlicate, n = 1
# ERBB2 = details: concentration: 1 μM, replicates: in singlicate, n = 1
# ERBB3 = details: concentration: 1 μM, replicates: in singlicate, n = 1
# ERBB4 = details: concentration: 1 μM, replicates: in singlicate, n = 1
# ERK1 = system: T1, ERK1; details: concentration: 1 μM, replicates: in singlicate; n = 1
# T1 construct: gene MAPK3
# ERK2 = system: T2, ERK2; details: concentration: 1 μM, replicates: in singlicate; n = 1
# T2 construct: gene MAPK1
# ERK3 = system: T3, ERK3; details: concentration: 1 μM, replicates: in singlicate, n = 1
# T3 construct: gene MAPK6
# 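Note: KINOMEscan kinase panel screen.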
smiles,measurement,setting,value
O=c1cc(N2CCOCC2)nc2n(Cc3cccc(Cl)c3)ccn12 [GSK2296823],%Inh,EIF2AK1,7%
same,%Inh,EPHA1,17%
same,%Inh,EPHA2,14%
same,%Inh,EPHA3,82%
same,%Inh,EPHA4,20%
same,%Inh,EPHA5,0%
same,%Inh,EPHA6,19%
same,%Inh,EPHA7,7%
same,%Inh,EPHA8,17%
same,%Inh,EPHB1,8%
same,%Inh,EPHB2,0%
same,%Inh,EPHB3,15%
same,%Inh,EPHB4,9%
same,%Inh,EPHB6,56%
same,%Inh,ERBB2,0%
same,%Inh,ERBB3,0%
same,%Inh,ERBB4,100%
same,%Inh,ERK1,0%
same,%Inh,ERK2,0%
same,%Inh,ERK3,0%
CNc1nccc(-c2c(-c3ccc(F)cc3)ncn2CCCN2CCOCC2)n1 [SB-222516],%Inh,EIF2AK1,12%
same,%Inh,EPHA1,14%
same,%Inh,EPHA2,0%
same,%Inh,EPHA3,0%
same,%Inh,EPHA4,0%
same,%Inh,EPHA5,0%
same,%Inh,EPHA6,0%
same,%Inh,EPHA7,21%
same,%Inh,EPHA8,25%
same,%Inh,EPHB1,17%
same,%Inh,EPHB2,0%
same,%Inh,EPHB3,0%
same,%Inh,EPHB4,8%
same,%Inh,EPHB6,0%
same,%Inh,ERBB2,0%
same,%Inh,ERBB3,30%
same,%Inh,ERBB4,8%
same,%Inh,ERK1,7%
same,%Inh,ERK2,1%
same,%Inh,ERK3,0%
NC(=O)c1sc(-n2cnc3ccccc32)cc1OCc1ccccc1F [GSK1024306],%Inh,EIF2AK1,0%
same,%Inh,EPHA1,2%
same,%Inh,EPHA2,0%
same,%Inh,EPHA3,5%
same,%Inh,EPHA4,0%
same,%Inh,EPHA5,0%
same,%Inh,EPHA6,0%
same,%Inh,EPHA7,0%
same,%Inh,EPHA8,19%
same,%Inh,EPHB1,0%
same,%Inh,EPHB2,0%
same,%Inh,EPHB3,1%
same,%Inh,EPHB4,0%
same,%Inh,EPHB6,8%
same,%Inh,ERBB2,47%
same,%Inh,ERBB3,18%
same,%Inh,ERBB4,25%
same,%Inh,ERK1,0%
same,%Inh,ERK2,0%
same,%Inh,ERK3,0%
COc1ccc(-c2nc3n(c2-c2ccncc2)CCC3)cc1 [SKF-104493],%Inh,EIF2AK1,0%
same,%Inh,EPHA1; 1 µM,18% and 0%
same,%Inh,EPHA2,0%
same,%Inh,EPHA3; 1 µM,0% and 18%
same,%Inh,EPHA4; 1 µM,0% and 17%
same,%Inh,EPHA5,0%
same,%Inh,EPHA6; 1 µM,10% and 7%
same,%Inh,EPHA7,0%
same,%Inh,EPHA8; 1 µM,8% and 0%
same,%Inh,EPHB1; 1 µM,0% and 22%
same,%Inh,EPHB2,0%
same,%Inh,EPHB3; 1 µM,10% and 4%
same,%Inh,EPHB4; 1 µM,16% and 11%
same,%Inh,EPHB6; 1 µM,8% and 0%
same,%Inh,ERBB2; 1 µM,0% and 29%
same,%Inh,ERBB3; 1 µM,0% and 8%
same,%Inh,ERBB4; 1 µM,29% and 18%
same,%Inh,ERK1,0%
same,%Inh,ERK2,0%
same,%Inh,ERK3; 1 µM,0% and 9%
CCc1nc(-c2cccc(N(C)S(=O)(=O)c3ccccc3)c2)c(-c2ccnc(Nc3ccc(N4CCN(C(C)=O)CC4)nc3)n2)s1 [GSK1645895],%Inh,EIF2AK1,0%
same,%Inh,EPHA1,29%
same,%Inh,EPHA2,0%
same,%Inh,EPHA3,14%
same,%Inh,EPHA4,0%
same,%Inh,EPHA5,0%
same,%Inh,EPHA6,2%
same,%Inh,EPHA7,5%
same,%Inh,EPHA8,25%
same,%Inh,EPHB1,7%
same,%Inh,EPHB2,0%
same,%Inh,EPHB3,0%
same,%Inh,EPHB4,0%
same,%Inh,EPHB6,96.9%
same,%Inh,ERBB2,17%
same,%Inh,ERBB3,0%
same,%Inh,ERBB4,26%
same,%Inh,ERK1,0%
same,%Inh,ERK2,0%
same,%Inh,ERK3,0%
Cn1cc(-c2ccc3c(c2)CCN3C(=O)Cc2cccc(C(F)(F)F)c2)c2c(N)ncnc21 [GSK2606414],%Inh,EIF2AK1,1%
same,%Inh,EPHA1,3%
same,%Inh,EPHA2,0%
same,%Inh,EPHA3,0%
same,%Inh,EPHA4,0%
same,%Inh,EPHA5,0%
same,%Inh,EPHA6,0%
same,%Inh,EPHA7,4%
same,%Inh,EPHA8,14%
same,%Inh,EPHB1,15%
same,%Inh,EPHB2,0%
same,%Inh,EPHB3,0%
same,%Inh,EPHB4,0%
same,%Inh,EPHB6,18%
same,%Inh,ERBB2,0%
same,%Inh,ERBB3,0%
same,%Inh,ERBB4,0%
same,%Inh,ERK1,0%
same,%Inh,ERK2,0%
same,%Inh,ERK3,2%
Fc1cccc(COc2ccc(Nc3ncnc4sc(-c5ccc[nH]5)cc34)cc2Cl)c1 [GW707818],%Inh,EIF2AK1,0%
same,%Inh,EPHA1,0%
same,%Inh,EPHA2,0%
same,%Inh,EPHA3,18%
same,%Inh,EPHA4,0%
same,%Inh,EPHA5,0%
same,%Inh,EPHA6,0%
same,%Inh,EPHA7,0%
same,%Inh,EPHA8,4%
same,%Inh,EPHB1,1%
same,%Inh,EPHB2,15%
same,%Inh,EPHB3,0%
same,%Inh,EPHB4,0%
same,%Inh,EPHB6,16%
same,%Inh,ERBB2,100%
same,%Inh,ERBB3,0%
same,%Inh,ERBB4,88%
same,%Inh,ERK1,0%
same,%Inh,ERK2,0%
same,%Inh,ERK3,3%
Cc1ccc(NC(=O)c2cccc(C#N)c2)cc1-c1ccc(C(=O)Nc2ccncc2)cc1 [GSK1398463],%Inh,EIF2AK1,7%
same,%Inh,EPHA1,12%
same,%Inh,EPHA2,30%
same,%Inh,EPHA3,13%
same,%Inh,EPHA4,43%
same,%Inh,EPHA5,0%
same,%Inh,EPHA6,34%
same,%Inh,EPHA7,12%
same,%Inh,EPHA8,46%
same,%Inh,EPHB1,22%
same,%Inh,EPHB2,13%
same,%Inh,EPHB3,26%
same,%Inh,EPHB4,25%
same,%Inh,EPHB6,2%
same,%Inh,ERBB2,0%
same,%Inh,ERBB3,0%
same,%Inh,ERBB4,32%
same,%Inh,ERK1,0%
same,%Inh,ERK2,0%
same,%Inh,ERK3,5%
